Measurements as given in PubChem BioAssay (NCATS).
“And” between values parts separate entries of the source, which are not always exact repeats. Equal values may be shown once. Inconclusive results are not listed. The source made the active and inactive calls. Unless noted, the call rests on the fitted dose curve; in most records, active means well fitted inhibition curve with a large enough effect; inconclusive means small, poorly fitted or top-dose-only effect; inactive means no such curve, though single readings can be large or run the other way.

Tests used:
[1] = qHTS profiling of the MIPE4 collection as inhibitors of Plasmodium falciparum (3D7) proliferation (AID 743344; call rule not given here;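 further: scaled between DMSO vehicle wells and 0.29 µM artemisinin as full inhibition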); conditions: P. falciparum 3D7 in erythrocytes, SYBR Green DNA fluorescence, 72 h; at 28.5 µM unless noted
In short: (§1)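 Parasite DNA was quantified by SYBR Green I fluorescence (ex 485, em 535 nm) after overnight lysis in saponin/Triton buffer at room temperature. Cultures at 0.3% parasitemia and 2.5% hematocrit were first exposed to compound for 72 h at 37 C; signals were normalised to artemisinin (0.29 uM) and vehicle wells.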

[2] = qHTS profiling of the MIPE4 collection as inhibitors of Plasmodium falciparum (DD2) proliferation (AID 743345; call rule not given here); conditions: P. falciparum Dd2 in erythrocytes, SYBR Green DNA, 72 h; at 28.5 µM unless noted
In short: as §1

[3] = qHTS profiling of the MIPE4 collection as inhibitors of Plasmodium falciparum (DD2) proliferation (Rep 2) (AID 743346; call rule not given here); conditions: P. falciparum Dd2 in erythrocytes, SYBR Green DNA, 72 h; at 28.5 µM unless noted
In short: as §1

[4] = qHTS profiling of the MIPE4 collection as inhibitors of Plasmodium falciparum (HB3) proliferation (AID 743347; call rule not given here;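 further: plate controls were DMSO vehicle wells for no effect and artemisinin wells for full effect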); conditions: P. falciparum HB3 in erythrocytes, SYBR Green DNA, 72 h; at 28.5 µM unless noted
In short: as §1

[5] = High-throughput drug toxicity screening in the BPDCN cell line Gen2.2 (AID 1224824; call rule not given here;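 further: cells exposed to compounds for 48 h before reading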); conditions: Gen2.2 BPDCN cells; at 45.8 µM (top of the series) unless noted
In short: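 Gen2.2 cells, 500 per well in phenol red-free RPMI with 10% FBS, exposed to compounds 48 h at 37 C, 5% CO2; viability by CellTiter-Glo luminescence. Percent activity scaled to DMSO (100%) and 9.2 uM bortezomib final (0%).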

[6] = High-throughput drug toxicity screening in the BPDCN cell line Cal-1 (AID 1224825; call rule not given here); conditions: Cal-1 BPDCN cell viability, qHTS; at 45.8 µM (top of the series) unless noted
In short: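 Viability of the BPDCN line Cal-1 is measured as ATP-based luminescence (CellTiter-Glo) following 48 h incubation with compounds. Percent activity uses DMSO-treated wells as 100% and 9.2 uM bortezomib as 0%.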

[7] = qHTS assay for measurement of the activity of small molecule inhibitors on Zika virus induced Caspase-3 activity in human iPSC derived neural progenitor cells (hNPCs) (AID 1224857); further: % of control where 0% means no effect; nearly all actives have a fitted effect of over 65% in size
In short: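 Zika virus (2 FFU/cell) infection of human iPSC-derived NPCs, 6 h, following 1 h compound preincubation. Read-out: Caspase-Glo 3/7 luminescence.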

[8] = qHTS assay for measurement of the activity of small molecule inhibitors on Zika virus induced Caspase-3 activity in human astrocytoma cells (AID 1224859);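 further: plate controls were ZIKV-infected untreated cells for no effect and uninfected cells for full effect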
In short: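 Caspase activation in ZIKV-infected SNB-19 cells (2 FFU/cell, 6 h) measured by Caspase-Glo 3/7 luminescence after 30 min RT; compound pre-incubated 1 h; normalised to uninfected and infected controls.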

[9] = qHTS Screen of the MIPE 4.0 Collection Against Ewings Sarcoma (RDES) (AID 1259252); further: nearly all actives have a fitted effect of over 35% in size; further: potency means the concentration at half of the fitted maximal effect
In short: (§2)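 Compound titrations go onto adherent log-phase cells 4 h after seeding, incubate 48 h at 37C, then CellTiter-Glo luminescence reports viability relative to DMSO and cell-free controls.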

[10] = qHTS Screen of the MIPE 4.0 Collection Against Ewings Sarcoma (TC71) (AID 1259253); further: nearly all actives have a fitted effect of over 40% in size; further: potency means the concentration at half of the fitted maximal effect
In short: as §2

[11] = qHTS Screen of the MIPE 4.0 Collection Against Ewings Sarcoma (EW8) (AID 1259255); further: nearly all actives have a fitted effect of over 35% in size; further: potency means the concentration at half of the fitted maximal effect;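 on viability: 100% = DMSO-treated cells and 0% = medium-only wells without cells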
In short: as §2

[12] = qHTS Screen of the MIPE 4.0 Collection Against Ewings Sarcoma (TC32) (AID 1259256); further: nearly all actives have a fitted effect of over 45% in size; further: potency means the concentration at half of the fitted maximal effect
In short: as §2

Row | SMILES | parasite growth, % of DMSO control [1] | parasite growth remaining, % of DMSO control (lower = more inhibition) [2] | parasite growth, % of control (lower = inhibition) [3] | growth, % of control [4] | cell viability, % of control (lower = more cytotoxic) [5] | viability (% of control) [6] | Potency [7] | Potency [8] | Potency [9] | Potency [10] | Potency [11] | Potency [12]
1 | CC[C@H]1OC(=O)[C@H](C)[C@@H](O[C@H]2C[C@@](C)(OC)[C@@H](O)[C@H](C)O2)[C@H](C)[C@@H](O[C@@H]2O[C@@H](C)C[C@H](N(C)C)[C@@H]2O)[C@](C)(O)C[C@@H](C)C(=O)[C@H](C)[C@@H](O)[C@]1(C)O | 60.1% | 75% | 47.1% | 82.4% | 73.8% | 97% | inactive | inactive | inactive | inactive | inactive | inactive
2 | Cc1cc(-c2nnc3n2CCCCC3)c(C)n1-c1ccccc1 | 23% | 36.9% | 26.6% | 16.4% | 229% | 98.4% | inactive | inactive | inactive | inactive | inactive | 18.7 µM (active)
3 | CN1CCCN(C(=O)c2cccc(-c3ccc(C=C4C(=O)Nc5ccc(Cl)cc54)o3)c2)CC1 | 3.74% | 5.68% | 6.52% | 4.36% | 9.19% | 2.05% | inactive | inactive | 20.9 µM (active) | 16.6 µM (active) | 10.5 µM (active) | 18.7 µM (active)
4 | CC(C)(C)[N+]([O-])=Cc1ccc(S(=O)(=O)O)cc1S(=O)(=O)O | 102% | 92.1% | 85.8% | 63% | 133% | 111% | inactive | inactive | inactive | inactive | inactive | inactive
5 | C[C@@H]1[C@H](C)CC[C@]2(C(=O)O)CC[C@]3(C)C(=CC[C@@H]4[C@@]5(C)C[C@@H](O)[C@H](O)[C@@](C)(CO)[C@H]5CC[C@]43C)[C@@H]12 | 68.7% | 90.5% | 52.5% | 43.6% | 106% | 122% | inactive | inactive | inactive | inactive | inactive | inactive
6 | C[C@H](CCC(=O)O)[C@H]1CCC2C3C[C@H](O)[C@@H]4C[C@H](O)CC[C@]4(C)C3CC[C@@]21C (stereo partly drawn) | 79.8% | 102% | 88.7% | 103% | 130% | 120% | inactive | inactive | inactive | inactive | inactive | inactive
7 | C[C@H](NCc1ccc2c(c1)nc(NC(=O)c1ccc(-c3cn[nH]c3)s1)n2CCc1ccccc1)C(C)(C)C | 5.07% | 4.87% | 13.1% | 10.1% | 9.44% | 2.31% | inactive | inactive | 2.35 µM (active) | 1.48 µM (active) | 2.09 µM (active) | 2.96 µM (active)
8 | C#C[C@]1(O)CC[C@@H]2[C@@H]3CCc4cc(O)ccc4[C@H]3CC[C@@]21C | 75.9% | 90.7% | 54.7% | 89.8% | 67.3% | 11.2% | inactive | inactive | 18.7 µM (active) | 16.6 µM (active) | 20.9 µM (active) | 20.9 µM (active)
9 | N#Cc1c(C2CCNCC2)cc(-c2c(O)cccc2OCC2CC2)nc1N | 12% | 12.3% | 15.7% | 5.66% | 7.25% | 5.17% | inactive | inactive | 14.8 µM (active) | 10.5 µM (active) | 14.8 µM (active) | 14.8 µM (active)
10 | O=[N+]([O-])c1cn2c(n1)OC[C@@H](OCc1ccc(OC(F)(F)F)cc1)C2 | 94.2% and 79.4% | 99.7% and 101% | 155% and 70.1% | 98.1% and 86.3% | 110% | 105% | inactive | inactive | 3.32 µM (active) | 3.72 µM (active) | 9.35 µM (active) | 8.33 µM (active)
11 | CNC(=O)c1ccc(Nc2cc(Nc3ccccc3S(=O)(=O)C(C)C)c3cc[nH]c3n2)nc1 | 4.82% | 11.9% | 12.7% | 2.73% | 19.7% | 3.36% | inactive | inactive | 5.9 µM (active) | 4.18 µM (active) | 0.59 µM (active) | 0.935 µM (active)
12 | CN1CCc2c(c3ccccc3n2Cc2ccc(C(=O)NO)cc2)C1 | 5.11% | 12.1% | 15.2% | 5.01% | 4.7% | 4.77% | inactive | inactive | 13.2 µM (active) | 16.6 µM (active) | 13.2 µM (active) | 18.7 µM (active)
13 | N#CNC(=NCCCCCCOc1ccc(Cl)cc1)Nc1ccncc1 | 12.1% | 35.9% | 28% | 3.38% | 25.6% | 2.53% | inactive | inactive | inactive | 0.0013 µM (active) | 0.003 µM (active) | inactive
14 | COc1cc(N2CCC(C(N)=O)CC2)ccc1Nc1nc(N)c(Cl)c(Nc2ccccc2S(=O)(=O)C(C)C)n1 | 38.7% | 37.8% | 35.9% | 53.9% | 147% | 10.6% | inactive | inactive | 1.05 µM (active) | 16.6 µM (active) | 20.9 µM (active) | 6.62 µM (active)
